ERa coact pot – enhances coactivator binding to human estrogen receptor alpha. 1.3% of 86,000 active. AID 639. TR-FRET ERalpha-LBD/SRC-Cy5 coactivator binding, 2 h; 100 = basal binding, no effect. coactivator binding (% of control), % at 25.6 µM; in the data active = activity above about 200%;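 note: binding measured in presence of low estradiol as agonist stimulus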
Target sequence (P03372 whole entry, looked up, the tested form may be a part): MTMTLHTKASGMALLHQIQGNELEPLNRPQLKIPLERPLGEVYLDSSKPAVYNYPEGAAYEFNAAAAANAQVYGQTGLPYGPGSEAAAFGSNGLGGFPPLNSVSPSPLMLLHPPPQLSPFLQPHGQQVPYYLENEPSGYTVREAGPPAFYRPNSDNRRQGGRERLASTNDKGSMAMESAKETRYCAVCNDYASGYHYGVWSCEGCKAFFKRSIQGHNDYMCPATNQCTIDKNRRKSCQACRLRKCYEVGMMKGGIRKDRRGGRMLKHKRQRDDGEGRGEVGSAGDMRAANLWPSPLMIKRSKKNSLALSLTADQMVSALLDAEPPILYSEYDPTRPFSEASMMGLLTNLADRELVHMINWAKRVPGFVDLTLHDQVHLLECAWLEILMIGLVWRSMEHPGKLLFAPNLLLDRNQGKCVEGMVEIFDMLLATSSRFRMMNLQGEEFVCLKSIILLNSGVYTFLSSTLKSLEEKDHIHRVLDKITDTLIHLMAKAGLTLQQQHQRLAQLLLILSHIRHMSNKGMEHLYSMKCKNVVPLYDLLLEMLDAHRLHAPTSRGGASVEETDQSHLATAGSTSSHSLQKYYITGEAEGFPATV
ERa coact inh – ER-alpha (human) coactivator binding inhibition | 1.7% of 86,000 active | TR-FRET ER-alpha LBD / SRC-1 peptide, estradiol-bound | inhibition, % at 25.6 µM | P03372; in the data active = inhibition above about 50%
Smad3 FoxH1 inh – Smad3 (human) transcription factor binding inhibition; 0.29% of 88,000 active; inhibition, % at 25 µM; AID 630; P84022; TR-FRET Smad3/Dy647-FoxH1 peptide binding, europium anti-His;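 active = compounds that reduce the energy-transfer binding signal between the protein and its labelled peptide by more than half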
ERb coact inh – blocks coactivator binding to human estrogen receptor beta; Q92731; TR-FRET ER-beta LBD / SRC1-Cy5 peptide binding; receptor agonist-loaded with 1 µM estradiol; inhibition, % at 25.6 µM; 1.3% of 86,000 active; AID 633;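 active = compounds whose percent inhibition of the receptor-coactivator binding signal exceeds about 50% in the single-dose screen, limit read from the data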
Candida biofilm – kills Candida albicans biofilms. C. albicans biofilm + clotrimazole, Alamar Blue. inhibition, % at 6 µM. 0.14% of 85,000 active. AID 834;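 active = inhibition above 20%; inactive = inhibition below 20%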;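 note: preformed 24 hr biofilms exposed to compound for 48 hr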
MT1-MMP txn act – activates MT1-MMP transcription. HT1080 MT1-MMP promoter luciferase reporter, luminescence, overnight; stronger effect = higher value. 0.16% of 86,000 active. activation factor at 10 µM;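 active = activation factor of at least 2 for MT1-MMP transcription at 10 µM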
A number is an active result; n = inactive; x = no result shown; [ ] = another dose, or the depositor's remark. An excerpt weighted towards active compounds, which were near 3.8% of everything screened.

SMILES	ERa coact pot	ERa coact inh	Smad3 FoxH1 inh	ERb coact inh	Candida biofilm	MT1-MMP txn act
O=C(NCc1ccccc1)c1ccc2nc(-c3ccco3)c(-c3ccco3)nc2c1	n	93[fluorescence artefact?]	n	97[fluorescence artefact?]	n	n
O=C(O)CNC(=O)[C@H]1NC(C(F)(F)F)(C(F)(F)F)OC1(C(F)(F)F)C(F)(F)F	x	x	n	x	x	x
COC(=O)c1cc2sc(Cl)cc2n1CC(=O)Nc1ccc(OC)c(OC)c1OC	n	54[fluorescence artefact?]	n	n	n	n
NC(N)=NC(N)=Nc1ccc(S(=O)(=O)O)cc1	x	x	n	x	x	x
COCCCNC(=O)c1sc2ncnc(N3CCc4ccccc4C3)c2c1C	n	n	n	n	n	n
CCOC(=O)N1CCN(C(=O)C2CCN(S(=O)(=O)CC)CC2)CC1	238[fluorescence artefact?]	n	n	n	n	n
OC[C@@H]1O[C@H](N2CCN([C@@H]3O[C@H](CO)[C@@H](O)[C@H](O)[C@H]3O)CC2)[C@@H](O)[C@H](O)[C@H]1O	x	x	n	x	x	x
CCOC(=O)c1c(C)[nH]c(C(=O)COC(=O)c2ccc(N3CCCC3=O)cc2)c1C	217.5[fluorescence artefact?]	51.3[fluorescence artefact?]	n	n	n	n
NC(=O)N1CCN(C(=O)c2ccco2)CC1	n	n	n	n	n	x
CCCn1c(=O)c2ccccc2n2c(SCC(=O)Nc3cc(C)on3)nnc12	n	n	n	100[fluorescence artefact?]	n	n
Cc1nc(CSc2nc3[nH]ncc3c(=O)n2-c2ccccc2)cs1	n	n	n	n	n	n
CC(=O)[C@H]([C@@H](c1ccccc1)N1CCOCC1)N1CCOCC1	x	x	n	x	x	x
COc1cccc(-c2nnc(NC(=O)C3CCCCC3)o2)c1	n	n	n	n	n	n
CCCCSc1nnc2c(n1)[nH]c1ccccc12	n	55.6	n	n	n	n
CN(C)c1nc(N/N=C\c2ccc(Cl)c([N+](=O)[O-])c2)nc(Nc2ccc(F)cc2)n1	n	78	n	n	n	n
Cc1cccc(-n2nc3c(c2NC(=O)c2ccc(Br)o2)CSC3)c1	211	n	n	n	n	x
O=S(=O)(O)c1ccc2c(N=Nc3cccc4ccccc34)c(O)c(S(=O)(=O)O)cc2c1	x	x	n	x	x	x
COc1ccccc1CN(Cc1cc2cc3c(cc2[nH]c1=O)OCCO3)Cc1nnnn1Cc1ccco1	n	n	n	n	n	n
CCOc1ccc(-c2nnc3sc(-c4c(OC)cccc4OC)nn23)cc1	n	n	n	n	n	n
CCc1cccc(NC(=O)Cn2cc3c(n2)CCCC3)c1	n	n	n	n	n	n
CN(C)c1ccc(NC(=O)Cn2cc3c(n2)CCCC3)cc1	n	85[fluorescence artefact?]	n	95[fluorescence artefact?]	n	n
CCN(CC)C(=O)CSc1nc(N)c(C#N)c(-c2cccs2)c1C#N	221[fluorescence artefact?]	n	n	n	n	n
O=C(Nc1ccc(N2CCCC2)cc1)C(Cl)c1ccccc1 (configuration not stated)	n	59	n	50	n	n
CCn1c(SCC(=O)Nc2ccc(C)cc2)nnc1-c1ccc(O)cc1	n	n	n	n	n	n
N#Cc1cc2c(nc1SCc1cccnc1)CCCCC2	n	n	n	n	n	n
SMILES	ERa coact pot	ERa coact inh	Smad3 FoxH1 inh	ERb coact inh	Candida biofilm	MT1-MMP txn act
COc1ccccc1C(=O)Nc1c2c(nn1-c1cccc(C)c1C)CS(=O)(=O)C2	410[fluorescence artefact?]	n	n	n	n	n
O=c1[nH]c2cc3c(cc2cc1CN(Cc1cccs1)Cc1nnnn1Cc1ccco1)OCCO3	n	51	n	n	n	n
C=CCNc1nc(-c2cccc(OC)c2O)nc2ccccc12	n	58	n	n	n	n
FC(F)(F)c1ccc(CN2C[C@@H]3C(c4ccc(Cl)nc4)C4(c5ccccc5)CC3(C4)[C@H]2c2ccccc2)cc1 (some centres not stated)	x	x	x	x	x	n
CN(C)CN1C(=O)S/C(=C2\C(=O)N(CN(C)C)c3ccccc32)C1=O	x	x	n	x	x	x
O=C(C[C@@H](C(=O)O)N1CCOCC1)c1ccccc1	x	x	n	x	x	x
O=C(Nc1cccc(-c2nnc(-c3ccccc3)o2)c1)c1ccco1	n	n	n	n	n	n
Cc1ccc(S(=O)(=O)O[C@@H]2[C@@H]3OC(C)(C)O[C@@H]3O[C@@H]2[C@@H]2COC(C)(C)O2)cc1	x	x	n	x	x	x
Cc1ccc(NC(=O)CN2C(=O)S/C(=C\c3ccc(-c4cccc(C(=O)O)c4C)o3)C2=O)cc1	250[fluorescence artefact?]	n	n	n	n	n
CCOC(=O)Cc1csc(NC(=O)Cc2cccs2)n1	n	90.5[fluorescence artefact?]	n	74.5	n	n
